Drawing on PubChem BioAssay (NCATS), this text covers max response and Potency for 32 compounds.

Molecules are shown by their SMILES. Values joined by “and” are separate entries in the source; they are usually repeats but may differ in a detail not shown here. Equal values may be shown once. Inconclusive results are not listed. A number with no mark means an inactive call. Active and inactive are the calls of the source. Calls come from the whole dose curve; as a rule, active = well fitted inhibition curve with a large enough effect; inconclusive = small, poorly fitted or top-dose-only effect; inactive = flat fitted curve, though single readings scatter.
% is set by controls: 0 for no effect and ±100 for the full control effect; potency is the fitted concentration of half-maximal effect.

The subject of one assay is CRL-7250. The experiment in a line: Cytotoxic Profiling of Annotated Libraries Using Quantitative High-Throughput Screening (AID 1296008). Note: nearly all actives have a fitted effect of over 60% in size. Particulars: Five cell lines viability, CellTiter-Glo ATP luminescence, 48-72 h; max response: hits give low values. In outline:
(§1)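 Cytotoxicity was measured as CellTiter-Glo ATP luminescence, read after 10 min at room temperature. Compound treatment of the cells lasted 48 or 72 hr at 37 degrees Celsius in a qHTS format.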
On the technique in general: In ATP-based viability assays light output follows the ATP content of the culture.
Regarding `COc1cc(-c2nn(C3CCC(N4CCN(C(C)=O)CC4)CC3)c3ncnc(N)c23)ccc1NC(=O)c1cc2ccccc2n1C` (configuration not stated), the max response was -38.4%.

`O=C(NC1CCNCC1)c1[nH]ncc1NC(=O)c1c(Cl)cccc1Cl`: the Potency was 0.332 µM (active).

Consider `Cc1cn2cc(C(=O)N(C)CCO)cc(N[C@@H]3CCOc4cccc(C)c43)c2n1`, for which the max response was -0.414% and 0.78%.

Turning to `O=C(c1ccc(Nc2nccc(-c3cc4ccccc4s3)n2)cc1)N1CCC(N2CCCC2)CC1`, the Potency was 14.8 µM (active).

On to `Cc1ccc(S(=O)(=O)Nc2cc(Cl)ccc2C(=O)Nc2nc(-c3ccccc3)cs2)cc1`, for which the max response was 3.55%.

Consider `C#Cc1cccc(Nc2ncnc3cc(OC)c(OCCCCCCC(=O)NO)cc23)c1`, for which the Potency was 4.69 µM (active).

Consider `Cc1nc2ccc(CN(C)c3ccc(C(=O)N[C@@H](CCC(=O)O)C(=O)O)s3)cc2c(=O)[nH]1`, for which the max response was -19.7%.

Take `Cc1cc(N2CCOCC2)cc2[nH]c(-c3c(NC[C@@H](O)c4cccc(Cl)c4)cc[nH]c3=O)nc12`: the Potency was 11.8 µM (active).

For the next assay, the system named is HEK293. The description is as above. Particulars: Five cell lines viability, CellTiter-Glo ATP luminescence, 48-72 h; max response: hits give low values. An outline of the steps: as §1
For the compound `O=c1c2ccccc2nc2n1CCc1c-2[nH]c2ccccc12`, the max response was -12.5%.

Turning to `CC1(C)CC(=O)c2c(C(F)(F)F)nn(-c3ccc(C(N)=O)c(NC4CCC(OC(=O)CN)CC4)c3)c2C1` (configuration not stated), the Potency is 118 nM (active) and 58 nM (active).

Turning to `NC(=O)c1cccc2cn(-c3ccc([C@@H]4CCCNC4)cc3)nc12`, the Potency is 6.51 µM (active).

Consider `C=CC(=O)Nc1cccc(Oc2nc(Nc3ccc(N4CCN(C)CC4)cc3)ncc2Cl)c1`, for which the Potency was 5.26 µM (active) and 9.2 µM (active).

In the case of `Cn1cc(-c2[nH]c3cc(NC(=O)[C@H](N)C4CCCCC4)cc4c3c2C=NNC4=O)cn1`, the Potency was 3.32 µM (active) and 5.8 µM (active).

With `c1ccc2c(CCNc3ccc(Nc4ccncc4)cc3)c[nH]c2c1`, the Potency was 1.05 µM (active) and 2.31 µM (active).

Take `COc1cc2c(Oc3ccc(NC(=O)C4(C(=O)Nc5ccc(F)cc5)CC4)cc3F)ccnc2cc1OCCCN1CCOCC1`: the Potency was 8.33 µM (active) and 18.4 µM (active).

With `CC(=O)OCCN1C(=O)c2c(C)nc3ccc(S(=O)(=O)N4CCOCC4)cc3c2C1=O`, the max response was -2.2%.

On to `CC(C)=CCCC(C)=CCCC(C)=CCSc1ccccc1C(=O)O`, for which the Potency was 1.66 µM (active).

In the case of `C[C@@H]1CN(CC(=O)Nc2ccc3c(c2)Cc2cccc(-c4cc(=O)cc(N5CCOCC5)o4)c2S3)C[C@H](C)O1`, the Potency was 18.7 µM (active).

`C[C@@H](Oc1cc(-c2cnn(C3CCNCC3)c2)cnc1N)c1c(Cl)ccc(F)c1Cl`: the Potency was 4.18 µM (active) and 4.11 µM (active) and 5.8 µM (active).

For the compound `CCn1nnc2c(N3CCOCC3)nc(-c3ccc(NC(=O)Nc4ccc(C(=O)N5CCN(C)CC5)cc4)cc3)nc21`, the Potency was 0.206 µM (active).

For the compound `C[C@@]12O[C@@H](C[C@]1(O)CO)n1c3ccccc3c3c4c(c5c6ccccc6n2c5c31)CNC4=O`, the Potency is 4.18 µM (active).

Consider `COc1cc2c(Oc3ccc(-c4cnc(Nc5ccc(F)cc5)n(C)c4=O)cc3F)ccnc2cc1OCCCN1CCOCC1`, for which the Potency was 4.69 µM (active).

For the compound `NC(=O)Nc1cc(-c2cccc(F)c2)sc1C(=O)N[C@H]1CCCNC1`, the Potency was 148 nM (active) and 231 nM (active).

As for `CN(C)CCCN=c1c2ccccc2n(C)c2[nH]c(=O)n(C)c(=O)c12`, the Potency was 5.26 µM (active).

For `CN(C)Cc1c(C(=O)NCCOc2ccc(C(=O)NO)cc2)oc2ccccc12`, the Potency was 1.87 µM (active) and 1.16 µM (active).

As to `Cc1c(CN2CCN(S(C)(=O)=O)CC2)sc2c(N3CCOCC3)nc(-c3cnc(N)nc3)nc12`, the Potency was 59 nM (active) and 326 nM (active).

In the case of `C=CC(=O)Nc1cccc(Oc2nc(Nc3ccc(N4CCN(C)CC4)cc3OC)ncc2Cl)c1`, the max response is -27.8%.

With `CC(C)(C)OC(=O)Nc1ccc(-c2cc(C(=O)NCCCCCCC(=O)NO)no2)cc1`, the Potency was 7.43 µM (active).

`Cc1nc(Nc2n[nH]c3c2CN(C(=O)N[C@H](CN(C)C)c2ccccc2)C3(C)C)c2sccc2n1`: the Potency was 20.9 nM (active) and 10.3 nM (active).

As to `Cc1[nH]c2ccccc2c1CCNCc1ccc(C=CC(=O)NO)cc1`, the Potency was 0.418 µM (active).

`O=C(Nc1ncc(-c2cc(C(F)F)nn2-c2c(Cl)cccc2Cl)s1)C1CC1`: the Potency was 1.05 µM (active).

With `CC[C@@]1(O)C(=O)OCc2c1cc1n(c2=O)Cc2cc3cc(O)ccc3nc2-1`, the Potency is 73.1 nM (active) and 148 nM (active).
